Calls of active or inactive are those of the source. The calls were made as follows: active = hit-call score of the fitted dose curve at least 0.9, where 1 is the maximum; inactive = score below 0.9.

Read-out in assay [1]: Monokine induced gamma interferon (MIG), CXCL9 (gene 4283)
Briefly: BSK_hDFCGF_MIG: BioMAP Diversity Plus: hDFCGF Assay for Monokine induced gamma interferon (MIG) Biomarker Activity (AID 2283063). Conditions: primary human foreskin fibroblasts; actives raise or lower the signal. A digest of the protocol: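 Human primary foreskin fibroblasts in the hDFCGF system, exposed to test chemical for 24 h; MIG measured by ELISA. Bidirectional curve fitting against DMSO negative control as activity baseline.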

Read-out in assay [2]: Matrix Metallopeptidase 1 (MMP1), MMP1 (gene 4312)
Briefly: BSK_hDFCGF_MMP1: BioMAP Diversity Plus: hDFCGF Assay for Matrix Metallopeptidase 1 (MMP1) Biomarker Activity (AID 2283064). Conditions: primary human foreskin fibroblasts; actives raise or lower the signal. A digest of the protocol: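 ELISA read-out of MMP1 from human foreskin fibroblasts (primary skin cells), 24 h post-dose. Gain or loss of signal was fitted bidirectionally versus DMSO negative control; cytotoxicity was checked by SRB in parallel cultures.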

Read-out in assay [3]: Vascular cell adhesion molecule 1 (VCAM1), VCAM1 (gene 7412)
Briefly: BSK_hDFCGF_VCAM1: BioMAP Diversity Plus: hDFCGF Assay for Vascular cell adhesion molecule 1 (VCAM1) Biomarker Activity (AID 2283065).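 As to AC50: VCAM-1 protein level quantified by ELISA after 24 h chemical exposure.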 Conditions: primary human foreskin fibroblasts; actives raise or lower the signal. Summed up: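 ELISA readout of VCAM-1 on human dermal fibroblast primary cultures, 24 h after chemical exposure. Gain or loss of signal fitted in both directions against DMSO baseline.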

Read-out in assay [4]: Plasminogen activator inhibitor-1 (PAI1), SERPINE1 (gene 5054)
Briefly: BSK_hDFCGF_PAI1: BioMAP Diversity Plus: hDFCGF Assay for Plasminogen activator inhibitor-1 (PAI1) Biomarker Activity (AID 2283066). The settings on record: primary human foreskin fibroblasts; actives raise or lower the signal. A digest of the protocol:
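PAI-1 levels in human dermal foreskin fibroblasts were quantified by ELISA 24 h after dosing, with gain or loss analysed against DMSO. Overt cytotoxicity was checked by sulforhodamine B total-protein staining in parallel cultures.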

Read-out in assay [5]: Intercellular Adhesion Molecule 1 (ICAM1), ICAM1 (gene 3383)
Briefly: BSK_KF3CT_ICAM1: BioMAP Diversity Plus: KF3CT Assay for Intercellular Adhesion Molecule 1 (ICAM1) Biomarker Activity (AID 2283067). Conditions: primary human keratinocytes with fibroblasts; actives raise or lower the signal. A digest of the protocol: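 Cell-surface ICAM-1 was measured by ELISA 24 h after dosing primary human skin keratinocytes co-cultured with fibroblasts. Parallel SRB staining tracked overt cytotoxicity. Gain or loss of signal was fitted relative to DMSO.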

Read-out in assay [6]: Interferon-gamma inducible Protein 10 (IP10), CXCL10 (gene 3627)
Kind of assay: BSK_KF3CT_IP10: BioMAP Diversity Plus: KF3CT Assay for Interferon-gamma inducible Protein 10 (IP10) Biomarker Activity (AID 2283068). The settings on record: primary human keratinocytes with fibroblasts; actives raise or lower the signal. Summed up: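 Signal is secreted/surface IP-10 by ELISA in a human primary skin co-culture of keratinocytes and foreskin fibroblasts, taken 24 h post-dosing; DMSO served as negative control.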

Assay [7] in a line: BSK_KF3CT_SRB: Viability Assessment in the BioMAP Diversity Plus: KF3CT Assay (AID 2283069).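 Also: read 24 h after compound addition.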 The settings on record: primary human keratinocytes with fibroblasts. Summed up:
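SRB read-out at 560 nm (0.1% stain, TCA-fixed cells) gauges overt cytotoxicity in a human skin keratinocyte–fibroblast co-culture 24 h post-dosing. Signal change was fitted bidirectionally relative to DMSO control.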

Read-out in assay [8]: TIMP metallopeptidase inhibitor 2 (TIMP2), TIMP2 (gene 7077)
Briefly: BSK_KF3CT_TIMP2: BioMAP Diversity Plus: KF3CT Assay for TIMP metallopeptidase inhibitor 2 (TIMP2) Biomarker Activity (AID 2283071). Conditions: primary human keratinocytes with fibroblasts; actives raise or lower the signal. Summed up: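 TIMP-2 measured by ELISA at 24 h in human keratinocyte/fibroblast primary co-cultures exposed to chemicals. Both increases and decreases were fitted against DMSO. Parallel cultures were stained with SRB for total protein as an overt-cytotoxicity check.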

Read-out in assay [9]: Interleukin-1 alpha (IL1a), IL1A (gene 3552)
Briefly: BSK_KF3CT_IL1a: BioMAP Diversity Plus: KF3CT Assay for Interleukin-1 alpha (IL1a) Biomarker Activity (AID 2283070). The settings on record: primary human keratinocytes with fibroblasts; actives raise or lower the signal. Summed up: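 Primary skin co-culture (keratinocytes, foreskin fibroblasts), 24 h exposure; ELISA for IL-1a; bidirectional curve fit vs DMSO.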

Read-out in assay [10]: Transforming growth factor beta 1 (TGFb1), TGFB1 (gene 7040)
Briefly: BSK_KF3CT_TGFb1: BioMAP Diversity Plus: KF3CT Assay for Transforming growth factor beta 1 (TGFb1) Biomarker Activity (AID 2283072). Conditions: primary human keratinocytes with fibroblasts; actives raise or lower the signal. Summed up: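 ELISA quantifies TGF-b1 at 24 h post-dose in a primary human skin co-culture of keratinocytes and fibroblasts, with gain or loss judged against DMSO. Parallel SRB total-protein staining flags overt cytotoxicity.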

With `O=C(O)c1ccccc1C(=O)OCc1ccccc1`, the outcome in assay [1], in assay [2], in [3], in assay [4], in [5] and in [6] was inactive. The result in assay [7] and in assay [8] was inactive.

`O=C1O[C@H]([C@@H](O)CO)C(O)=C1O`: the outcome in assay [1], in assay [2], in assay [3], in [4], in assay [5] and in [6] was inactive. In addition, the outcome in assay [7], in assay [9], in assay [8] and in assay [10] was inactive.

With `c1ccc2ccccc2c1`, the result in [1], in [2], in [3], in [4], in assay [5] and in assay [6] was inactive. Moreover, the outcome in assay [7], in assay [9] and in [8] was inactive.

For the compound `CCCOC(=O)c1cc(O)c(O)c(O)c1`, the AC50 in [1] was 10.8 µM (active); in [8] it was 1.49 µM (active). Besides, the outcome in assay [2], in assay [3], in [4], in assay [5], in [6] and in [7] was inactive. In addition, in [9], the result was inactive.

With `COc1cccc([C@H](O)C2CCN(CCc3ccc(F)cc3)CC2)c1OC`, the result in assay [1], in assay [2], in assay [3], in assay [4], in assay [5] and in [6] was inactive. The outcome in assay [7] and in [8] was inactive.

In the case of `Cc1cc2c(cc1C(F)(F)F)N(C(=O)Nc1ccc(Oc3cccnc3C)nc1)CC2`, the result in [1], in assay [2], in assay [3], in assay [4] and in assay [5] was inactive. Further, the AC50 in assay [6] is 29.9 µM (active); in [7], 26.4 µM (active); in assay [8], 23.8 µM (active); in assay [10], 23.6 µM (active).

Turning to `O=C(O)Cc1cc(I)c(Oc2ccc(O)c(I)c2)c(I)c1`, the outcome in assay [1], in [3], in assay [5] and in [8] was inactive. The AC50 in assay [2] was 19.4 µM (active); in assay [4], 10.4 µM (active); in [6], 26.8 µM (active); in assay [7], 25.5 µM (active); in assay [10], 29.9 µM (active).

Turning to `CCCCCCCCCCCO`, the AC50 in assay [1] is 32.1 µM (active). Besides, the result in assay [2], in assay [3], in assay [4], in [5], in [6] and in assay [7] was inactive. The result in assay [9] and in [8] was inactive.

Regarding `COc1cc(C(=O)NC2CCN(C)CC2)ccc1Nc1ncc2c(n1)N(C1CCCC1)CC(F)(F)C(=O)N2C`, the AC50 is 6.25 µM (active) in assay [1]; 18.6 µM (active) in assay [2]; 2.79 µM (active) in [3]; 12.2 µM (active) in [4]; 18.6 µM (active) in assay [5]; 32.3 µM (active) in [6]. The AC50 is 30.8 µM (active) in assay [7], 7.74 µM (active) in assay [9], 28.9 µM (active) in [8] and 29.8 µM (active) in assay [10].

With `c1ccc(C[n+]2cccc3ccccc32)cc1`, the result in [1], in [2], in assay [3], in assay [4], in assay [5] and in assay [6] was inactive. For the same compound, the result in assay [7], in assay [9], in [8] and in assay [10] was inactive.

As for `O=CCCCC=O`, the AC50 is 32.4 µM (active) in assay [1]; 31.6 µM (active) in assay [2]; 20.7 µM (active) in [3]; 34 µM (active) in assay [4]; 33.6 µM (active) in assay [5]; 33 µM (active) in [6]. Moreover, the AC50 is 34.1 µM (active) in [7], 31.2 µM (active) in [9], 26.2 µM (active) in [8] and 29.6 µM (active) in assay [10].

As for `CCN(Cc1cccnc1)C(=O)c1cccc(Cl)c1[C@]1(C)C(=O)N(Cc2ccc(OC)cc2OC)c2ccc(Cl)cc21`, the result in [1], in [3], in assay [5], in assay [7], in [8] and in assay [10] was inactive. Further, the AC50 is 5.9 µM (active) in [2], 9.31 µM (active) in [4] and 22.3 µM (active) in [6].

With `O=C(Nc1ccc(Cl)cc1)Nc1ccc(Cl)c(Cl)c1`, the AC50 in [1] is 0.148 µM (active); in assay [2] it was 0.242 µM (active); in assay [3] it was 0.47 µM (active); in assay [4], 0.7 µM (active). The outcome in [5], in [6], in assay [7], in [8] and in assay [10] was inactive.

`O=c1[nH]sc2ccccc12`: the AC50 is 5.92 µM (active) in assay [1]; 6.98 µM (active) in assay [2]; 1.82 µM (active) in assay [3]; 3.23 µM (active) in assay [4]; 20 µM (active) in assay [5]; 31.7 µM (active) in [6]. In addition, the AC50 in assay [7] was 35.7 µM (active); in assay [8] it was 32.2 µM (active); in [10], 30.7 µM (active).

Regarding `O=C1c2ccccc2C(=O)N1CCc1noc(-c2ccc(CN3CCCCCC3)s2)n1`, the outcome in [1], in [2], in assay [3], in assay [4], in [5] and in [6] was inactive. Moreover, the outcome in assay [7], in assay [8] and in [10] was inactive.

Turning to `CCCCOC(=O)c1ccc(O)cc1`, the outcome in assay [1], in [2], in [3], in assay [4], in assay [5] and in assay [6] was inactive. For the same compound, the outcome in assay [7] and in assay [8] was inactive.

As to `Cc1ccc2oc(CN(Cc3ccccc3)C(=O)Nc3c(F)cc(F)cc3F)c(-c3ccc(Cl)cc3)c2c1`, the outcome in [1], in assay [2], in assay [3], in [5], in assay [6] and in [7] was inactive. The AC50 in [4] was 0.999 µM (active); in assay [8], 26.4 µM (active).

Turning to `Cc1cc(F)ccc1-c1cc(N2CC[C@@H](O)[C@H]2CO)ncc1N(C)C(=O)C(C)(C)c1cc(C(F)(F)F)cc(C(F)(F)F)c1`, the AC50 in [1] is 15.8 µM (active); in assay [2] it was 16.7 µM (active); in assay [3], 12.6 µM (active); in assay [4], 11.3 µM (active); in assay [5], 26.3 µM (active); in assay [7] it was 13.5 µM (active). Moreover, the figures for the AC50 in assay [9] and in assay [8] were 15 µM (active) and 12.4 µM (active), respectively.

The record behind these values is PubChem BioAssay (EPA / NIEHS).
